Screening data as filed in PubChem BioAssay.
The list is not random: actives were taken first. Their share in the collection is about 3.5%.
TEAD-YAP inh: TEAD-YAP interaction inhibition. hit rate 1.4% among 640,000. inhibition, % at 9.12 µM. HEK-TIYL cells, TEAD-Gal4/YAP UAS-luciferase luminescence; in the data active means inhibition above about 32%;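 further: 0% = median of test compound wells and 100% = reference inhibitor wells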
FBW7 activator: activators of human E3 ligase FBW7 | Q969H0 | normalized activity (activation), % at 26.1 µM | AlphaScreen FBW7–phospho-cyclin E peptide binding, activator screen | hit rate 0.13% among 650,000; in the data active means normalized activity above about 1.9%;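 further: purified mutant Fbw7 with reduced substrate affinity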
MITF primary: inhibitors of human MITF | O75030 | AlphaScreen MITF homodimerization, bead proximity signal | inhibition, % at 2.6 µM | hit rate 0.91% among 650,000 | AID 1259374; in the data active means inhibition above about 50%;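 further: 0% = vehicle wells with protein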
GPR151 activ: activators of human GPR151; Q8TDV0; PathHunter beta-arrestin GPR151 cells, luminescence; activation, % at 11.2 µM; hit rate 1% among 650,000; AID 1508602; in the data active means activation above about 4.9%;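 further: 0% = median of compound wells and 100% = cells with positive control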
Target sequence (Q8TDV0 whole entry, looked up): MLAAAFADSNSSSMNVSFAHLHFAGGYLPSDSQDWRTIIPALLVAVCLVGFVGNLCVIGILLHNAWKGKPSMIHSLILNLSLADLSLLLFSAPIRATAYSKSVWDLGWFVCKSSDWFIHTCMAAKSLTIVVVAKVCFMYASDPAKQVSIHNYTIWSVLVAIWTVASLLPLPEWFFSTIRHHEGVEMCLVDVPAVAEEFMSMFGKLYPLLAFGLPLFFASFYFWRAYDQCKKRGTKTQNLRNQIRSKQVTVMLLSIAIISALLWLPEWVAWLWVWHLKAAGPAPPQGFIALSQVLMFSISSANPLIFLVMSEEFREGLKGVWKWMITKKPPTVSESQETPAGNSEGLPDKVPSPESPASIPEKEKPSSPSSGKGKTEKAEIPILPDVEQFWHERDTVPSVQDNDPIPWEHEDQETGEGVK
GPR151 confirm: human GPR151 activation, confirmation screen. shares compounds with GPR151 activ. GPR151 PathHunter beta-arrestin cells, luminescence, 90 min; % of EA-reagent control over plate median. activation, % at 11.2 µM. 6,700 tested, under 10 active. AID 1508609;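 active means mean percent activation across replicates above the confirmation screen cutoff of 4.91%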
GPR119 counter: counter-screen for GPR151 activators: effect on human GPR119; GPR119 PathHunter beta-arrestin cells, luminescence, 90 min; 0 = compound-well median, 100 = enzyme-acceptor control; shares compounds with GPR151 activ; activation, % at 11.2 µM; AID 1508611; hit rate 0.3% among 6,700;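 active means mean percent activation in the counterscreen above 29.09%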;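 further: counterscreen on off-target GPR119 to flag nonselective hits from the GPR151 activator screen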
The depositor's hits bear a star; / = no result shown.

SMILES | TEAD-YAP inh | FBW7 activator | MITF primary | GPR151 activ | GPR151 confirm | GPR119 counter
Cc1nc2cnc(-c3ccc(O)cc3)cn2c1NC(=O)c1cccs1 | -1 | 0 | 3 | 0 | / | /
CCc1cc2c(SCC(=O)Nc3ccc(Br)cc3)ncnc2s1 | 10 | 0 | -5 | 0 | / | /
Cc1ccc(NC(=O)C2CCCN2c2nn3c(=O)cc(C)nc3s2)c(Cl)c1 (stereo not drawn) | 3 | 0 | 6 | 5.0* | 0 | -5
COc1ccc(Br)cc1CN1CCC(C(N)=O)CC1 | 7 | 0 | -8 | 0 | / | /
CC(O)c1nc2ccccc2n1CCOc1ccccc1F (stereo not drawn) | -6 | 0 | -3 | 5.1* | 1 | 3
FC(F)(F)c1ccc(NC2=NCCC2)cc1 | -8 | 0 | 19 | 0 | / | /
O=C(COc1ccccc1[N+](=O)[O-])Nc1ccccc1Cl | -49 | 0 | 18 | 0 | / | /
COc1ccccc1N1CCN(C(=O)CN(c2cc(C)cc(C)c2)S(C)(=O)=O)CC1 | 6 | 0 | 15 | 6.4* | 0 | 0
c1nc(NCC2CCCO2)c2c3c(sc2n1)CCC3 (stereo not drawn) | -1 | 0 | -3 | 7.6* | 0 | 6
Cc1nc(N(C)c2ccc(C(C)C)cc2)c2c(C)c(C(=O)Nc3ccc(Oc4ccccc4)cc3)sc2n1 | -2 | 1 | 11 | 7.8* | 1 | 6
CCCCN(CC)C(=O)/C=C/c1cc(OC)c(OC)c(OC)c1 | -3 | 0 | -7 | 5.0* | 0 | -6
CC(C(=O)O)N1C(=O)/C(=C/C=C/c2ccccc2)SC1=S (stereo not drawn) | -7 | 0 | 1 | 7.4* | 1 | 17
COc1ccc(Nc2nc3nonc3nc2Nc2c(C)n(C)n(-c3ccccc3)c2=O)cc1 | 12 | 0 | -2 | 1 | / | /
CC(C)CO/N=C1\C[C@@H](O)[C@@H](O)[C@@H]2[C@@H]3C(=O)N(Cc4ccccc4)C(=O)[C@@H]3CC[C@H]12 | / | 0 | 8 | 0 | / | /
O=C(O)CCC(=O)Nc1ccc(Cl)c(C(=O)O)c1 | 9 | 0 | 6 | -1 | / | /
CC1CCOC2(O1)C(=O)N(CN1CCN(c3ccc(F)cc3)CC1)c1ccccc12 (stereo not drawn) | 6 | 0 | 4 | -1 | / | /
COCCn1c(=N)c(C(=O)NCc2ccco2)cc2c(=O)n3ccccc3nc21 | -13 | 0 | 6 | 7.3* | 0 | -8
O=C1C(CCCNC(=S)NC2CCCCC2)NC(=S)N1C1CCCCC1 (stereo not drawn) | 4 | 0 | 9 | 9.8* | 0 | -9
Cc1cccc(NC(=O)CCC2CCN(C(=O)c3cc(C)nc(C)n3)CC2)c1 | 4 | 0 | 8 | 5.2* | 1 | 14
COc1cc(OC)c(C(=O)OCC#N)cc1OC | 6 | 0 | 1 | 5.7* | 0 | 4
COc1ccc(CNC(=O)c2ccc(N3CC4CC(C3)c3cccc(=O)n3C4)c(NC(=O)c3cccs3)c2)cc1 (stereo not drawn) | -6 | 0 | -10 | -1 | / | /
COc1ccc(-c2csc(/C(C#N)=C/Nc3ccc(C(N)=O)cc3)n2)cc1OC | 0 | 0 | -9 | 1 | / | /
CCNC(=O)C(=O)NN(C(=O)c1ccc(F)cc1)c1ccccc1 | 0 | 0 | 4 | 1 | / | /
COCCCN1C(=O)c2[nH]nc(-c3ccccc3O)c2C1c1ccc(Cl)cc1 (stereo not drawn) | 12 | 0 | 0 | 0 | / | /
O=C1N/C(=C\c2ccc(-c3cccc(F)c3)o2)C(=O)N1Cc1ccccc1 | -13 | 0 | -2 | -1 | / | /
COC(=O)c1ccc(C(=S)NCC2(N3CCOCC3)CCCCC2)cc1 | -2 | 0 | -4 | -1 | / | /
COc1ccc2nc(C)[nH]c2c1 | 5 | 0 | -9 | 5.2* | -1 | -6
Cc1ccc2nc(Cl)c(C3CC(c4ccc(Br)cc4)=NN3S(C)(=O)=O)cc2c1 (stereo not drawn) | -3 | 0 | 8 | 5.1* | -1 | 3
COc1ccccc1N1CCN(c2ncc(C(=O)N3CCN(c4ccccn4)CC3)c3ccccc23)CC1 | 1 | 1 | 13 | -1 | / | /
